Experimental findings from PubChem BioAssay (EPA / NIEHS) are described below.

Results filed as inconclusive are left out. Activity calls are given as the source filed them. Rule for the calls, unless noted: active = hit-call score of the fitted dose curve at least 0.9, where 1 is the maximum; inactive = score below 0.9.

Assay [1] is described as follows: CCTE_Harrill_HTTr_Apoptosis_MCF7: CCTE's 6-hour Apoptosis Assessment for the High-Throughput Transcriptomics (HTTr) Platform, in MCF-7 cells cultured in DMEM + 10% fetal bovine serum, Harrill Lab (AID 2284011). The gist of the method:
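MCF-7 cells in DMEM + 10% fetal bovine serum were exposed to chemicals for 6 hours over an eight-point dilution series. Caspase-3/7 activation was imaged by high content imaging with CellEvent Caspase 3/7 Green; bidirectional fitting used DMSO as baseline.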

The nature of assay [2]: CCTE_Harrill_HTTr_CellCount_MCF7: CCTE's Cell Proliferation Assessment for the High-Throughput Transcriptomics (HTTr) Platform, Harrill Lab (AID 2284012; active = hit-call score of the fitted dose curve at least 0.9, where 1 is the maximum;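 note: cells exposed to compound for six hours; intended direction is loss of nuclei count meaning fewer cells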). The method, boiled down: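 MCF-7 cells were exposed for 6 h to an eight-point dilution series; Hoechst-labeled nuclei were counted by high content imaging. Curves were fitted bidirectionally against DMSO as negative control and baseline, with signal loss indicating reduced cell count.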

Assay [3] is described as follows: CCTE_Shafer_MEA_acute_burst_number: CCTE's Neural Acute Assay for Single-Electrode Bursts, Shafer Lab (AID 2284013). The gist of the method: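 Rat cortical cultures, DIV 13/15; 40 min baseline, then 40 min with compound 0.03-40 uM, 37 C. Spikes: 300-5000 Hz band-pass, threshold 8x rms noise. Readout = % change in single-electrode bursts vs baseline, loss-of-signal fit.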

A short description of assay [4]: CCTE_Shafer_MEA_acute_burst_duration_mean: CCTE's Neural Acute Assay for Mean Burst Duration, Shafer Lab (AID 2284014).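 Note: hits are decreases in mean burst duration relative to DMSO controls.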 The method, boiled down: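 Primary rat cortical neurons on 16-electrode MEA wells, treated on DIV 13 or 15 with compound (0.03-40 uM; ≥3 wells each). 40-min baseline and 40-min exposure recordings at 37 C; percent change in mean burst duration per well versus DMSO.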

Assay [5] is described as follows: CCTE_Shafer_MEA_acute_per_burst_spike_number_mean: CCTE's Neural Acute Assay for Average Number of Spikes Per Burst, Shafer Lab (AID 2284015).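 Note: hits are decreases in mean spikes per burst versus baseline.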 The gist of the method: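 Percent change in mean spikes per single-electrode burst is compared between a 40 min baseline and a 40 min recording with compound (0.03-40 uM). Cultures were rat cortical neurons on MEA plates at DIV 13 or 15, recorded at 37 C, with DMSO as the negative control.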

Assay [6] is described as follows: CCTE_Shafer_MEA_acute_interburst_interval_mean: CCTE's Neural Acute Assay for Mean Interburst Interval, Shafer Lab (AID 2284016).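 Note: percent change of mean interburst interval versus each well's own pre-dose baseline; curves fitted for decrease in interburst interval relative to DMSO.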 The method, boiled down: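 Percent change in mean single-electrode interburst interval was calculated per well from 40 min recordings before and after compound (0.03-40 uM). Recordings were made at 37 C on rat cortical cultures at DIV 13 or 15, with spikes detected at 8x rms threshold.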

Assay [7] in a line: CCTE_Shafer_MEA_acute_burst_percentage_mean: CCTE's Neural Acute Assay for Percentage of Spikes in a Burst, Shafer Lab (AID 2284017).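 For AC50: curve fitted for loss of signal so potency reflects decreased burst percentage.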 The gist of the method: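 Well-level mean burst percentage from a 40-min recording after compound (0.03-40 uM) expressed as percent change from a 40-min baseline at 37C. Cultures: primary rat cortical neurons on MEA, dosed on DIV 13 or 15; fitted downward relative to DMSO.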

The nature of assay [8]: CCTE_Shafer_MEA_acute_burst_percentage_std: CCTE's Neural Acute Assay for Standard Deviation of Burst Percentage, Shafer Lab (AID 2284018).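 Note: fitted in the negative direction so actives lower burst percentage SD.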 The gist of the method:
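Primary rat cortical neurons on 16-electrode MEA wells were recorded 40 min at baseline (DIV 13 or 15), then 40 min after compound (0.03-40 uM), at 37 C. Well value is SD across electrodes of spikes-in-bursts/total spikes; endpoint is percent change, DMSO-referenced.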

The nature of assay [9]: CCTE_Shafer_MEA_acute_per_network_burst_spike_number_mean: CCTE's Neural Acute Assay for Average Number of Spikes in a Network Burst, Shafer Lab (AID 2284019).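 For AC50: curve fitted for loss of signal so actives reduce spikes per network burst.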 The method, boiled down: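 Primary rat cortical neurons on 16-electrode MEA wells, DIV 13 or 15, 37 C; 40-min baseline then 40-min recording with compound (0.03-40 uM). Spikes per network burst (total spikes/number of bursts) expressed as percent change from baseline, DMSO reference.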

Assay [10] in a line: CCTE_Shafer_MEA_acute_per_network_burst_spike_number_std: CCTE's Neural Acute Assay for Standard Deviation of Number of Spikes in a Network Burst, Shafer Lab (AID 2284020).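 Note: fitted for decrease in spike-number SD versus DMSO so actives lower it.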 The gist of the method: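 Primary rat cortical neurons on 48-well MEAs (16 electrodes/well) recorded at DIV 13 or 15: 40-min baseline, then 40 min with compound (0.03-40 uM), 37 C. Value is percent change in SD of spikes per network burst, relative to DMSO.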

Consider `COc1ccc([N+](=O)[O-])cc1N`, for which the outcome in assay [1] and in assay [2] was inactive.

As to `CC(O)CO` (stereo not drawn), the result in assay [1] and in [2] was inactive.

As for `O=[N+]([O-])c1ccc(O)cc1`, the result in assay [1] and in assay [2] was inactive.

Consider `c1ccc2c(c1)Cc1ccccc1-2`, for which, in assay [2], the outcome was inactive.

For `CCCCOCCO`, the result in [1] and in [2] was inactive.

With `CCC(=C(c1ccc(O)cc1)c1ccc(OCCN(C)C)cc1)c1ccccc1`, the AC50 in [1] is 35.7 µM (active); in [4], 23 µM (active); in assay [5] it was 21 µM (active); in [7] it was 20.6 µM (active); in [10], 23.8 µM (active). Also, the call in assay [2], in assay [3], in [6], in assay [8] and in assay [9] was inactive.

For the molecule `OC1CCCCC1`, the result in assay [1] and in assay [2] was inactive.

For `O=c1c(-c2ccc(O)cc2)coc2cc(O)ccc12`, the outcome in assay [1], in assay [2], in assay [3], in [4], in assay [5] and in [6] was inactive. For the same molecule, the result in assay [7], in assay [8] and in [10] was inactive. For the same molecule, in [9], the AC50 is 4.06 µM (active).

For `Oc1cc2ccccc2c2ccccc12`, the outcome in assay [1], in assay [2], in assay [3], in assay [4], in assay [5] and in assay [6] was inactive. Further, the outcome in assay [7], in assay [8], in assay [9] and in assay [10] was inactive.

As to `CCCOC(=O)c1ccc(O)cc1`, the result in assay [1] and in assay [2] was inactive.

With `CCc1ccc(CCOc2ccc(CC3SC(=O)NC3=O)cc2)nc1` (stereo not drawn), the outcome in assay [1], in assay [2], in assay [3], in assay [4], in assay [5] and in assay [6] was inactive. Moreover, the molecule was classed as inactive in assay [7], in [8], in assay [9] and in assay [10].

In the case of `Cc1oc(-c2ccccc2)nc1CCOc1ccc(C[C@H](Nc2ccccc2C(=O)c2ccccc2)C(=O)O)cc1`, the outcome in assay [1] and in assay [2] was inactive.

As for `C#C[C@]1(O)CC[C@H]2[C@@H]3CCC4=CC(=O)CC[C@@H]4[C@H]3CC[C@@]21C`, the result in [1] and in assay [2] was inactive.

Regarding `CC(=O)CC(C)(C)O`, the result in [1] and in assay [2] was inactive.

For the molecule `NC(=O)N1C(=O)C(C(=O)c2cc(Cl)cs2)c2cc(F)c(Cl)cc21` (stereo not drawn), the result in assay [2] was inactive.

With `CC1=C(/C=C/C(C)=C/C=C/C(C)=C/C(=O)O)C(C)(C)CCC1`, the molecule was classed as inactive in [2].

As for `Nc1cccc2c(N)cccc12`, the outcome in assay [1] was inactive.

`COCC(C)O` (stereo not drawn): the outcome in assay [1] and in assay [2] was inactive.

In the case of `CCN(CC)CCNc1ccc(CNC=O)c2sc3ccc(OC)cc3c(=O)c12`, the call in assay [2] was inactive.

For the molecule `CCCCC(CC)COC(=O)CCCCC(=O)OCc1ccccc1` (stereo not drawn), the outcome in assay [1] and in assay [2] was inactive.

Regarding `CC(C)(C)c1ccc(O)c(C(C)(C)C)c1`, the result in assay [1] and in assay [2] was inactive.

For `CCCCCCC(=O)O`, the outcome in [1] and in [2] was inactive.

With `CCCCCCCCC(=O)O`, the molecule was called inactive in assay [2].

As for `COc1cc(CCC(=O)CC(=O)CCc2ccc(O)c(OC)c2)ccc1O`, the result in assay [1] and in [2] was inactive.

Consider `C=C(C)C(=O)OCCC(F)(F)C(F)(F)C(F)(F)C(F)(F)C(F)(F)C(F)(F)F`, for which the call in [2] was inactive.

Regarding `C[C@@H]1C[C@H]2[C@@H]3CCC4=CC(=O)C=C[C@]4(C)[C@@]3(F)[C@@H](O)C[C@]2(C)[C@@]1(O)C(=O)COP(=O)(O)O`, the molecule was called inactive in assay [2].

For `CCCCC[C@H](O)CC(=O)CCc1ccc(O)c(OC)c1`, the outcome in assay [1] and in assay [2] was inactive.

For `O=C(O)Cc1cc(I)c(Oc2cc(I)c(O)c(I)c2)c(I)c1`, the molecule was called inactive in assay [2].

With `OC1CCC(C2CCCCC2)CC1` (stereo not drawn), the result in assay [1], in assay [2], in [3], in assay [4], in [5] and in assay [6] was inactive. In addition, the molecule was called inactive in [8], in [9] and in assay [10]. In addition, the AC50 in assay [7] is 27.3 µM (active).

On to `O=C1OC2(c3ccccc31)c1cc(Br)c(O)c(Br)c1Oc1c2cc(Br)c(O)c1Br`, for which the AC50 in [1] is 1.92 µM (active). Also, the call in [2] was inactive.

With `CCCOc1sc(C(=O)N2CCC(c3cc(CN)ccc3F)CC2)c(C)c1Br`, the molecule was called inactive in [3], in [4], in assay [5], in assay [6], in assay [7] and in [8]. Also, the outcome in assay [9] and in [10] was inactive.

With `O=C(OCCOCCOC(=O)c1ccccc1)c1ccccc1`, the outcome in assay [2] was inactive.

For `NC(=O)N(O)[C@@H]1C=C[C@H](Oc2cccc(Oc3ccc(F)cc3)c2)C1`, the call in assay [2], in assay [3], in assay [8] and in assay [9] was inactive. The AC50 in assay [4] was 18.5 µM (active); in assay [5], 10 µM (active); in assay [6], 2.69 µM (active); in assay [7], 12.9 µM (active); in [10] it was 10 µM (active).

As to `CCC(C)(C)C1CCC(O)CC1` (stereo not drawn), in [2], the outcome was inactive.

For `O=C(O)c1ccccc1C(c1ccc(O)cc1)c1ccc(O)cc1`, the call in assay [3], in assay [4], in [5], in [6], in assay [8] and in assay [10] was inactive. Further, the half-maximal activity concentration (AC50) in assay [7] and in assay [9] was 20 µM (active) each time.
